This note sets out measurements from PubChem BioAssay (Tox21).

A short description of assay [1]: qHTS assay to identify small molecule agonists of the sonic hedgehog signaling (Shh) pathway (AID 1259368; calls by dose curve;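 note: NIH/3T3-derived 3T3Gli1-Luc cells carrying a stable Gli1-driven firefly luciferase reporter; series mostly up to about 92 µM; nearly all actives have a fitted effect of over 15% in size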). The procedure, abridged: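 NIH/3T3-derived 3T3Gli1-Luc cells with stably integrated Gli1-driven firefly luciferase, 2,000 cells/well, compounds added after 4 hr. Incubated 24 hr at 37C, 5% CO2; luminescence read after 30 min with luciferase reagent at room temperature.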
A general note: In qHTS, concentration-response curves come from the screen itself.

The target in assay [2] is Estrogen receptor beta (Homo sapiens) (UniProt Q92731). Put plainly: qHTS assay to identify small molecule antagonists of the estrogen receptor beta (ER-beta) signaling pathway (AID 1259378; active = well fitted inhibition curve with a large enough effect in the signal ratio in the repeat runs, not every such curve was filed as active; the % refers to the signal ratio). Put shortly:
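Antagonist mode: compounds added to beta-lactamase reporter HEK293T ER-beta-UAS cells stimulated with E2 (1nM final), 16 hr at 37C. LiveBLAzer B/G FRET substrate, 2 hours room temperature, fluorescence read-out.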

Assay [3] is described as follows: qHTS assay to identify small molecule agonists of the androgen receptor (AR) signaling pathway in the presence of an antagonist - cell viability counter screen (AID 1259379). Note: nearly all actives have a fitted effect of over 25% in size. Note: potency is the fitted concentration of half-maximal effect. The procedure, abridged: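 MDA-kb2 cells (MMTV-luciferase, AR/GR), 3,000/well, 5 h attachment, then 3.0 µM nilutamide (final) and compounds at 15 concentrations. Viability by CellTiter-Fluor fluorescence after 16 h at 37 °C, 0% CO2, in the reporter wells.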

A short description of assay [4]: qHTS assay to identify small molecule antagonists of the estrogen receptor beta (ER-beta) signaling pathway - cell viability counter screen (AID 1259382). Note: series mostly up to about 92 µM; nearly all actives have a fitted effect of over 55% in size. Put shortly:
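ER-beta-UAS-bla HEK293T cells in 2% charcoal-stripped FBS medium, treated with compound plus 1 nM 17-beta-estradiol for 16 h at 37C. Viability read by CellTiter-Glo luminescence after 30 min at room temperature in the same wells.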

Assay [5] addresses Estrogen receptor (Homo sapiens) (UniProt P03372). Kind of assay: qHTS assay to identify small molecule agonists of the estrogen receptor alpha (ER-alpha) signaling pathway in the presence of an antagonist (AID 1259383; calls by dose curve; note: top concentration of the series differs between compounds; nearly all actives have a fitted effect of over 15% in size). The procedure, abridged: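 VM7Luc4E2 cells express endogenous full-length ER-alpha with an ERE-luciferase reporter and were hormone-deprived for 5 days. Compounds at 15 concentrations were added with 10.0nM ICI-182,780 for 22hr at 37C. Luminescence was read with ONE-Glo.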

The nature of assay [6]: qHTS assay to identify small molecule agonists or antagonists of the thyroid stimulating hormone receptor (TSHR) signaling pathway - wild type cell line counter screen (AID 1259384; calls by dose curve). Put shortly: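 Counter screen in untransfected Hek293: compounds (15-point titration, triplicate) plus phosphodiesterase inhibitor Ro20-1724 added after 18 h plating; 30 min RT. Intracellular cAMP via competitive d2/cryptate immunoassay, 1 h incubation.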

The target in assay [7] is Thyrotropin receptor (Homo sapiens) (UniProt P16473). Put plainly: qHTS assay to identify small molecule antagonists of the thyroid stimulating hormone receptor (TSHR) signaling pathway (AID 1259385; calls by dose curve; note: nearly all actives have a fitted effect of over 20% in size). Put shortly: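 Antagonist mode: compound-treated TSHR-expressing HEK293 cells were stimulated with 1.5 ng/mL TSH (final) in presence of Ro20-1724 for 30 min at RT. HTRF cAMP detection after 1 h; each compound tested at 15 concentrations, triplicate.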
Chain of Thyrotropin receptor (Homo sapiens) (P16473 whole entry, looked up): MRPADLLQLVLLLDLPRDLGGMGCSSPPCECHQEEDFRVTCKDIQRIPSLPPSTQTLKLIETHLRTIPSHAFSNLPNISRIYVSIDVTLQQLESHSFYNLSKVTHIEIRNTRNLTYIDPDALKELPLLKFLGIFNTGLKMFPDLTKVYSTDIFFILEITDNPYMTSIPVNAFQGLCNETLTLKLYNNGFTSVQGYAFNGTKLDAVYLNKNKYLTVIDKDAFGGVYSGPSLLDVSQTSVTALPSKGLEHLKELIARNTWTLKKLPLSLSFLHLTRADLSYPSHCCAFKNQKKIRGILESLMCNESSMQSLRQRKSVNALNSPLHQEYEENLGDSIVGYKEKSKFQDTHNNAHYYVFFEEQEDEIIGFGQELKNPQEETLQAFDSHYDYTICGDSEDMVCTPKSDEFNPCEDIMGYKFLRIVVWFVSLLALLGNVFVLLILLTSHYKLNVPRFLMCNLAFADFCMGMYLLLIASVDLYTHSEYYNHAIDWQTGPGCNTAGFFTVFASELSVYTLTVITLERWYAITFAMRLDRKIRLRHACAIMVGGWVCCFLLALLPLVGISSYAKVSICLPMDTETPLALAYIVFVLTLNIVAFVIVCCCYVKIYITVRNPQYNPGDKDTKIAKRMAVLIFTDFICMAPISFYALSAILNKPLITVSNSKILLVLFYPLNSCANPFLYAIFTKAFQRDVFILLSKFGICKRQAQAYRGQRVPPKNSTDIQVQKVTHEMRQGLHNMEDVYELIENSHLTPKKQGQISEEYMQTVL

A short description of assay [8]: qHTS assay to identify small molecule agonists of the estrogen receptor alpha (ER-alpha) signaling pathway in the presence of an antagonist - cell viability counter screen (AID 1259386).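 Note: cells exposed to compounds for 22 h at 37 °C before the viability read; nearly all actives have a fitted effect of over 30% in size.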 Note: potency is the fitted concentration of half-maximal effect. Put shortly:
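Cell viability in VM7Luc4E2 cells (endogenous full-length ER-alpha) measured by CellTiter-Fluor fluorescence in the same wells as the luciferase screen. Cells pre-cultured 5 days in charcoal-stripped serum, then treated 22 h with compounds at 15 concentrations plus 10.0nM ICI-182,780.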

Assay [9] deals with Progesterone receptor (Homo sapiens) (UniProt P06401). Kind of assay: qHTS assay to identify small molecule agonists of the progesterone receptor (PR) signaling pathway (AID 1346784; calls by dose curve; note: nearly all actives have a fitted effect of over 30% in size). Put shortly: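 PR-UAS-bla HEK 293T cells carrying a UAS-driven beta-lactamase reporter were seeded in medium with 2% charcoal-stripped FBS, preincubated 6 hr at 37C, then exposed to compounds in DMSO for 16 hr; agonism was read by LiveBLAzer B/G FRET fluorescence.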
Chain of Progesterone receptor (Homo sapiens) (P06401 whole entry, looked up): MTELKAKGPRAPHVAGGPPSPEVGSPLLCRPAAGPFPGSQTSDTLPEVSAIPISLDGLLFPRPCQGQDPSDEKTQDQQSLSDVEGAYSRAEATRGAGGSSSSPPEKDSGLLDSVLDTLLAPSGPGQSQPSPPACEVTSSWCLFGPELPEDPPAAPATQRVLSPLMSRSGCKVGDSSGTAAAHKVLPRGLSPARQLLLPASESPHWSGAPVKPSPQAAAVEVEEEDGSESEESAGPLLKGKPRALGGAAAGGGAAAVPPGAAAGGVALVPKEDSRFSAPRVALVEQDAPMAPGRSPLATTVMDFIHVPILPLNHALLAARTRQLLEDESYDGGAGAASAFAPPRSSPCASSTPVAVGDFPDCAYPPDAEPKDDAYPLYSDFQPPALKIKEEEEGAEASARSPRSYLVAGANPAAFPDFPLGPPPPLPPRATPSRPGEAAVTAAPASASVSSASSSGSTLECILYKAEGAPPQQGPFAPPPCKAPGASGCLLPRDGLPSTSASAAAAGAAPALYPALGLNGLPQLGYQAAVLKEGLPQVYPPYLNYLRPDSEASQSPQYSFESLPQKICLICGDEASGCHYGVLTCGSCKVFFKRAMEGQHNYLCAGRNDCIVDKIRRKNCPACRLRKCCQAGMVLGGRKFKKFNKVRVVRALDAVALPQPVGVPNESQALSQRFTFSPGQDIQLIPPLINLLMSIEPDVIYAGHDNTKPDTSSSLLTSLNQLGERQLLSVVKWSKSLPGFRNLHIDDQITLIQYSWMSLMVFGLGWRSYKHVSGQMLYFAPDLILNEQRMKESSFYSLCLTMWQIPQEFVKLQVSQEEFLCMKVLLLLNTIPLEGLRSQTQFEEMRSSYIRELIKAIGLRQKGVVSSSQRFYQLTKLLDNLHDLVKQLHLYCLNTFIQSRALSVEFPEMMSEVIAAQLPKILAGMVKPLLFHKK

For assay [10] the target is unchanged. Kind of assay: qHTS assay to identify small molecule antagonists of the progesterone receptor (PR) signaling pathway (AID 1346795; active = well fitted inhibition curve with a large enough effect in the signal ratio in the repeat runs, not every such curve was filed as active; the % refers to the signal ratio). The procedure, abridged:
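PR-UAS-bla HEK293T cells carrying a UAS-driven beta-lactamase reporter were plated in medium with 2% charcoal-stripped FBS and rested 6 hr at 37C. Compounds were added with 1 nM R5020 (final) for 16 hr, then FRET substrate loaded 2 hr at room temperature.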

Assay [11] in a line: qHTS assay to identify small molecule antagonists of the progesterone receptor (PR) signaling pathway - cell viability counter screen (AID 1346798). Note: series mostly up to about 92 µM; nearly all actives have a fitted effect of over 50% in size. Put shortly:
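PR-UAS-bla HEK293T cells in medium with 2% charcoal-stripped FBS were treated with compounds plus R5020 for 16 hr at 37C. Cell viability was then read by CellTiter-Glo luminescence after 30 min at room temperature in the same wells.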

The nature of assay [12]: qHTS assay to identify small molecule agonists of the progesterone receptor (PR) signaling pathway - cell viability counter screen (AID 1346799; calls by dose curve; note: nearly all actives have a fitted effect of over 45% in size). The procedure, abridged: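 PR-UAS-bla HEK293T cells, 3,000 per well in medium with 2% charcoal-stripped FBS, were preincubated 6 hr at 37C, then exposed to compounds for 16 hr; viability was read as CellTiter-Glo luminescence after 30 min at room temperature.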

The nature of assay [13]: qHTS assay to identify small molecule antagonists of the TGF-beta/Smad signaling pathway - cell viability counter screen (AID 1346824). Note: nearly all actives have a fitted effect of over 50% in size. Put shortly: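 Cytotoxicity counter-screen run in the same wells as the beta-lactamase Smad reporter read: CellTiter-Glo luminescence after 30 min at room temperature. HEK 293T SBE-bla cells had 5 hr compound exposure at 37 C with TGF-beta1 (0.25 ng/mL stock).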

A short description of assay [14]: qHTS assay to identify small molecule agonists of the TGF-beta/Smad signaling pathway - cell viability counter screen (AID 1346829). Note: top concentration of the series differs between compounds; nearly all actives have a fitted effect of over 45% in size. The procedure, abridged: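 CellTiter-Glo luminescence readout; SBE-bla HEK 293T cells, overnight plating, compound 5 hr at 37 C/5% CO2, then bla substrate 2 hr RT, then CellTiter-Glo 30 min RT.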
Assay [15] is described as follows: qHTS assay to identify small molecule agonists of the TGF-beta/Smad signaling pathway (AID 1346859; active = well fitted activation curve with a large enough effect in the signal ratio in the repeat runs, not every such curve was filed as active; the % refers to the signal ratio; note: series mostly up to about 77 µM). The procedure, abridged: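 HEK 293T cells stably carrying a beta-lactamase reporter driven by the Smad binding element were seeded overnight, exposed to DMSO-dissolved compounds for 5 hr at 37 C, 5% CO2, then loaded with FRET substrate for 2 hr at room temperature.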

Assay [16] has as its target Estrogen receptor beta (Homo sapiens) (UniProt Q92731). Kind of assay: qHTS assay to identify small molecule agonists of the estrogen receptor beta (ER-beta) signaling pathway (AID 1259377; active = well fitted activation curve with a large enough effect in the signal ratio in the repeat runs, not every such curve was filed as active; the % refers to the signal ratio). Put shortly: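 ER-beta-UAS-bla HEK293T (GripTite) cells carrying a UAS-driven beta-lactamase reporter, in medium with 2% charcoal-stripped FBS, were exposed to compounds for 16 hr at 37C; LiveBLAzer B/G FRET substrate was then added and fluorescence read after 2 hours at room temperature.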

Assay [17] can be described thus: qHTS assay to identify small molecule agonists of the estrogen receptor beta (ER-beta) signaling pathway - cell viability counter screen (AID 1259380). Note: nearly all actives have a fitted effect of over 30% in size. The procedure, abridged: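 ER-beta-UAS-bla HEK293T cells in medium with 2% charcoal-stripped FBS, pre-incubated 6 hr, then treated 16 hr at 37C. Cytotoxicity read in the same wells by CellTiter-Glo luminescence after 30 min at room temperature.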

The target in assay [18] is Thyrotropin-releasing hormone receptor (Homo sapiens) (UniProt P34981). Kind of assay: qHTS assay to identify small molecule antagonists of the thyrotropin-releasing hormone receptor (TRHR) signaling pathway (AID 1346877; active = well fitted inhibition curve with a large enough effect in the repeat runs, not every such curve was filed as active; note: series mostly up to about 51 µM). Put shortly: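 TRHR-expressing HEK293 cells loaded with calcium dye for 2 h at 37 C; compounds pre-incubated 5 min at room temperature before TRH challenge at 1 nM final. Intracellular calcium fluorescence read kinetically for 3 min; 15 concentrations in triplicate.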
Chain of Thyrotropin-releasing hormone receptor (Homo sapiens) (P34981 whole entry, looked up): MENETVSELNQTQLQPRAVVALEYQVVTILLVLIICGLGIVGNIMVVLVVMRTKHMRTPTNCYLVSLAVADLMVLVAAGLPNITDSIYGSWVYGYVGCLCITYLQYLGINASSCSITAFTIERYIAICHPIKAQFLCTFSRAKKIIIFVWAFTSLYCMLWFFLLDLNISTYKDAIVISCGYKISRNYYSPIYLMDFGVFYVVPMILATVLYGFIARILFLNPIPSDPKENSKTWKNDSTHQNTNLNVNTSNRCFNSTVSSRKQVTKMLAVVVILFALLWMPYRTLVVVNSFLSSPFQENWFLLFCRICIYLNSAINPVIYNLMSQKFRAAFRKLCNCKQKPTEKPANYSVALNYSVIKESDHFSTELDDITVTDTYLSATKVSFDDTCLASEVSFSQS

The target in assay [19] is Androgen receptor (Homo sapiens) (UniProt P10275). Put plainly: qHTS assay to identify small molecule agonists of the androgen receptor (AR) signaling pathway in the presence of an antagonist (AID 1259381; calls by dose curve; note: nearly all actives have a fitted effect of over 15% in size). The procedure, abridged: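 MDA-kb2 cells carrying MMTV-luciferase (AR/GR responsive), 3,000 cells/well, co-treated with 3.0 uM nilutamide final. Compounds at 15 concentrations, 16 hr at 37C without CO2. Luciferase luminescence read after 30 min with ONE-Glo.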
Chain of Androgen receptor (Homo sapiens) (P10275 whole entry, looked up): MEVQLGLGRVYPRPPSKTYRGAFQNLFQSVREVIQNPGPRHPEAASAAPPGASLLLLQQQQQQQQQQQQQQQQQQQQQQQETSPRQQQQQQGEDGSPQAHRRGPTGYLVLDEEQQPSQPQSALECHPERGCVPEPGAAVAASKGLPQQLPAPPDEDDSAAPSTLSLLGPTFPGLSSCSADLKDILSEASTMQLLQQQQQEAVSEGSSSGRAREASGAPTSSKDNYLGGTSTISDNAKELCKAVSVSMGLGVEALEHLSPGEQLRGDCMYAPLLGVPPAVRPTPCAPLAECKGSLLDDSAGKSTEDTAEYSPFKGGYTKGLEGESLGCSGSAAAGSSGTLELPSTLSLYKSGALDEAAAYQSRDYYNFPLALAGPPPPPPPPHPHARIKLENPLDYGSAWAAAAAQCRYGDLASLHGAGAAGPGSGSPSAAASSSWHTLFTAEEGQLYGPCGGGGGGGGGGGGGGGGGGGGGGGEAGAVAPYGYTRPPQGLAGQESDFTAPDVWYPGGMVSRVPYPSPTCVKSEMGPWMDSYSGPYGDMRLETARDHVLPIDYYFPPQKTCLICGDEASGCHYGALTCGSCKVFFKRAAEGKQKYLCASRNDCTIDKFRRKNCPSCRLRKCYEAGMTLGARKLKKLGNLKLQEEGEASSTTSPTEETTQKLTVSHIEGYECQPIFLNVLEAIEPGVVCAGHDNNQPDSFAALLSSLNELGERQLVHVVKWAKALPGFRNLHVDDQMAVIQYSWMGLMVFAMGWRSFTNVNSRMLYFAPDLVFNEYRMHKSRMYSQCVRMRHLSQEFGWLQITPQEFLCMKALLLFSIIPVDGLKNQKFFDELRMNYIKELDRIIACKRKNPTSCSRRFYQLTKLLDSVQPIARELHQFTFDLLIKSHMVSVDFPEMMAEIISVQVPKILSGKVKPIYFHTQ

Unmarked numbers belong to inactive results. Inconclusive results are not listed. Active and inactive are the calls of the source. Unless noted, calls come from the whole dose curve; as a rule, active = well fitted curve in the direction sought with a large enough effect in the repeat runs; inconclusive = weak or mixed curves; inactive = no such curve, though single readings can be large; an effect the other way counts as inactive or inconclusive.

Chain of Estrogen receptor beta (Homo sapiens) (Q92731 whole entry, looked up): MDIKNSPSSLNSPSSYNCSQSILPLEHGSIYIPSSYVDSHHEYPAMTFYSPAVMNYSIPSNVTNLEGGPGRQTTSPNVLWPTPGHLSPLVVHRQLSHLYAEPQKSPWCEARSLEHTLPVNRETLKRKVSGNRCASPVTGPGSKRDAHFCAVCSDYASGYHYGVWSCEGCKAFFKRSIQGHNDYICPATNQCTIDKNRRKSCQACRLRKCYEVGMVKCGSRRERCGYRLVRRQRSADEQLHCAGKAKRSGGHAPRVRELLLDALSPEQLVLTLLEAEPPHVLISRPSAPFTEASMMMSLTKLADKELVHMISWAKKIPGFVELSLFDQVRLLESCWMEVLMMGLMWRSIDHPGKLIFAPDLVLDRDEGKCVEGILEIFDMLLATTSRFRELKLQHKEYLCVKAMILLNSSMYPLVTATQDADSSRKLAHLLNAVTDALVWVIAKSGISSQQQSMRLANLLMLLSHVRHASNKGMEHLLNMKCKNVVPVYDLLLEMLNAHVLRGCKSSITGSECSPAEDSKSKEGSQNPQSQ
Chain of Estrogen receptor (Homo sapiens) (P03372 whole entry, looked up): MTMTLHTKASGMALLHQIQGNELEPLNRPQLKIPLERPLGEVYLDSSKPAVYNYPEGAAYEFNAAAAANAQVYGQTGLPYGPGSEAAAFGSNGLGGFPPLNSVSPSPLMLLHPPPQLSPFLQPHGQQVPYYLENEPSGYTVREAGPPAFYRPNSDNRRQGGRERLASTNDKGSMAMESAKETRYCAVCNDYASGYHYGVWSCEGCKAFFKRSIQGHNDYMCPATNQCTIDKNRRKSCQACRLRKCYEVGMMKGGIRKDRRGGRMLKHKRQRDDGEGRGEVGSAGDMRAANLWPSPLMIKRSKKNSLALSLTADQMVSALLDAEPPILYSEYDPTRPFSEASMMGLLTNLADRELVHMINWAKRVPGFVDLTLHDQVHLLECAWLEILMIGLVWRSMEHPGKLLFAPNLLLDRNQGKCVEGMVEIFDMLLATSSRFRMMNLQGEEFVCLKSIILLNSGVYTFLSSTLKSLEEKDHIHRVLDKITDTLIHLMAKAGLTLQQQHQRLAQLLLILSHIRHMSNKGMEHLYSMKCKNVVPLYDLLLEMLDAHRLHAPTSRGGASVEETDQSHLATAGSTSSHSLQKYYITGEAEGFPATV

Take `O=C1NCCN1`: the Potency result in assay [1], in assay [2], in assay [3], in [4], in assay [5] and in [7] was “inactive” each time. Besides, the Potency entry in assay [8], in assay [9], in [10], in assay [11] and in assay [12] was “inactive” in each case. Moreover, the molecule was classed as inactive in assay [6], in [13], in [14] and in [15].

For the molecule `CCCCN(CCCC)C(=S)SSC(=S)N(CCCC)CCCC`, the Potency result in assay [1], in assay [16], in assay [17], in assay [5], in [7] and in assay [8] was “inactive” each time. Moreover, the Potency result in assay [9], in assay [10], in assay [11] and in assay [12] was “inactive” in each case. For the same molecule, the molecule was classed as inactive in assay [6], in assay [13], in [14], in assay [15] and in [18].

Turning to `COc1ccccc1N=Nc1c(S(=O)(=O)O)cc2cc(S(=O)(=O)O)cc(NC(C)=O)c2c1O`, the Potency result in assay [1], in assay [16], in [17], in assay [4], in [9] and in assay [10] was “inactive” in each case. In addition, the Potency result in assay [11] and in assay [12] was “inactive” in each case. The Potency in assay [3] is 25.7 µM (active); in assay [8] it was 22.9 µM (active). Also, the molecule was called inactive in assay [13], in assay [14], in assay [15] and in [18].

In the case of `COc1ccc([C@@H]2Sc3ccccc3NC(=O)[C@@H]2O)cc1`, the Potency result in assay [1], in assay [3], in [17], in assay [19], in assay [4] and in assay [5] was “inactive” each time. Further, the Potency entry in assay [7], in assay [8], in assay [9] and in [12] was “inactive” throughout. Further, the outcome in assay [6], in assay [14] and in assay [15] was inactive.

Regarding `c1cc[c]([Bi]([c]2ccccc2)[c]2ccccc2)cc1`, the Potency result in assay [1], in assay [16], in assay [3], in [17], in [4] and in assay [5] was “inactive” in each case. Further, the Potency entry in assay [7] and in assay [8] was “inactive” throughout. In addition, the molecule was classed as inactive in assay [6], in [13], in assay [14], in assay [15] and in assay [18].

Consider `CCOC(=O)N1CCC(n2c(=O)[nH]c3cc(Cl)ccc32)CC1`, for which the Potency result in assay [1], in [16], in assay [17], in [19], in assay [4] and in assay [5] was “inactive” in each case. Also, the Potency entry in assay [7] and in [9] was “inactive” throughout. The Potency was 29.8 µM (active) in assay [3] and 23.7 µM (active) in [8]. The outcome in assay [6], in [13], in [14], in assay [15] and in assay [18] was inactive.

Take `O=C(CCCN1CCN(c2ccc(F)cc2)CC1)NC1c2ccccc2CSc2ccccc21` (stereo not given): the Potency result in assay [1], in assay [16], in assay [3], in [5], in assay [8] and in assay [9] was “inactive” in each case. For the same molecule, the Potency entry in assay [12] is “inactive”. Further, the outcome in assay [6], in assay [14], in assay [15] and in assay [18] was inactive.

For the molecule `CC(C)CCCC(=O)O`, the Potency entry in assay [1], in assay [3], in assay [17], in assay [19], in assay [4] and in assay [5] was “inactive” in each case. In addition, the Potency entry in assay [8], in assay [9], in assay [10], in assay [11] and in assay [12] was “inactive” in each case. Also, the result in assay [13], in [14] and in assay [15] was inactive.
